KB-V1 cytotox – KB-V1 MDR subline cytotoxicity | KB-V1 MDR cells viability, CellTiter-Glo, 72 h | Potency, µM (top dose mostly 46.1 µM), most hits filed as cytotoxic | hit rate 3.4% among 400,000; also: % is scaled to controls: 0 for no effect and ±100 for the full control effect; nearly all actives have a fitted effect of over 60% in size
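Compound-treated KB-V1 multidrug-resistant cells, 72 h, 37 degrees C; viability by CellTiter-Glo. Fitted qHTS curves give the values.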
TGFb inhibitor – inhibitors of TGF-b signaling; HepG2 CAGA-GFP TGF-b/SMAD3 reporter, GFP fluorescence, 18 h; TGF-beta stimulated, 500 pg/mL final; Potency, µM (doses to about 46.1 µM), inactives show at the highest dose activity, negative = inhibition, hits mostly inhibitors; hit rate 1.2% among 410,000; AID 588855; also: % is scaled to controls: 0 for no effect and ±100 for the full control effect; nearly all actives have a fitted effect of over 65% in size
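First, reporter cells (HEPG2 CAGA-GFP) rested 2 h at 37 degrees C. Next, compounds were pinned in and TGF-beta added to 500 pg/mL final. After 18 h, GFP was imaged per cell and summed per well.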
HT1080 IDH1KD tx – toxicity to HT-1080 IDH1 knockdown cells (counter line); HT-1080 IDH1 knockdown viability, ATP luminescence, 48 h; Potency, µM (titrated, usually from 46.1 µM), inactives show at the highest dose activity, negative = toxicity, usual class: cytotoxic; hit rate 2% among 360,000; AID 686971;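 also: 0% = DMSO wells and -100% = cell-free medium wells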
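% activity derives from luminescence (CellTiter-Glo), normalised to DMSO and no-cell wells. HT-1080-IDH1KD cells, 750/well, had 48 h compound exposure at 37 °C.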
KB-3-1 tox – kills parental KB-3-1 adenocarcinoma cells; KB-3-1 viability, CellTiter-Glo ATP luminescence, 72 h; Potency, µM (highest dose often 46.1 µM), actives largely listed as cytotoxic; hit rate 1.4% among 400,000; AID 1347075; also: % is scaled to controls: 0 for no effect and ±100 for the full control effect; nearly all actives have a fitted effect of over 60% in size
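Multi-concentration cytotoxicity screen in KB-3-1 cells grown in DMEM lacking phenol red with 10% FBS. After 72 h at 37 °C with compound, ATP-dependent luminescence was recorded.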
HT1080-NT tox – kills 2HG-producing HT-1080-NT fibrosarcoma cells. HT-1080-NT fibrosarcoma viability, CellTiter-Glo ATP luminescence, 48 h. Potency, µM (highest dose often 46.1 µM), for inactives: at the highest dose activity, negative = less viability, usual class: cytotoxic. hit rate 1.6% among 360,000;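 also: NT is the 2HG producing partner of a matched IDH1 knockdown line; 0% = DMSO-treated cells and -100% = media-only wells without cells; nearly all actives have a fitted effect of over 55% in size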
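750 cells/well, RPMI + 5% FBS; 2 h settle, compound pin-transfer, 48 h at 37 degrees C. CellTiter-Glo 10 min RT, luminescence. Normalized to DMSO and media-only wells.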
HepG2 tox-1 – counter-screen for TGF-b inhibitors: cytotoxicity in HepG2 cells | HepG2 CAGA-GFP viability, ATP luminescence, 18 h | Potency, µM (titrated, usually from 46.1 µM), inactives show at the top dose activity change, negative = cytotoxicity, usual class: cytotoxic | hit rate 0.76% among 410,000
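HepG2 CAGA-GFP cells (1000/well, DMEM with 1% FBS) received compound, then TGF-beta at 500 pg/mL final, and were incubated 18 hours at 37 degrees C. Viability was read by CellTiter-Glo luminescence. Media-only wells were set as complete cell-killing and DMSO as no toxicity.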
TGFb CAGA inh – TGF-b pathway inhibition, cherry-pick retest | shares compounds with TGFb inhibitor | HepG2 CAGA-GFP TGF-b reporter, GFP fluorescence, 18 h; cells stimulated with TGF-beta, 500 pg/mL | Potency, µM (series often up to 46.1 µM), inactives show at the highest dose activity, negative = inhibition, hits mostly inhibitors | hit rate 63% among 1,600 | AID 720534; also: % is scaled to controls: 0 for no effect and ±100 for the full control effect; nearly all actives have a fitted effect of over 65% in size
HepG2 tox-2 – counter-screen for TGF-b inhibitors: cytotoxicity in HepG2 cells | hit rate 27% among 1,600 | Potency, µM (series often up to 46.1 µM), without a hit: top-dose activity, negative = cytotoxicity, hits mostly inhibitors | HepG2 CAGA-GFP viability, ATP luminescence, 18 h; cells stimulated with TGF-beta, 500 pg/mL | shares compounds with TGFb inhibitor; also: % is scaled to controls: 0 for no effect and ±100 for the full control effect; nearly all actives have a fitted effect of over 70% in size
TGFb CCL64 inh – blocks TGF-b signaling in CCL64 reporter cells; shares compounds with TGFb inhibitor; CCL64 CAGA-GFP reporter, TGF-b stimulated, GFP fluorescence, 18 h; Potency, µM (top dose mostly 46.1 µM), inactives show at the highest dose activity, negative = inhibition, hits mostly inhibitors; hit rate 41% among 1,600; AID 720536; also: nearly all actives have a fitted effect of over 65% in size
COP TGFb inh – blocks TGF-b signaling in HepG2 COP reporter | shares compounds with TGFb inhibitor | HepG2 COP-GFP TGF-b reporter, GFP fluorescence, 18 h; cells stimulated by added recombinant TGF-beta | Potency, µM (top dose mostly 46.1 µM), for the others: at the highest dose activity, negative = inhibition, actives largely listed as inhibitors | hit rate 3% among 1,600 | AID 720537; also: nearly all actives have a fitted effect of over 70% in size
An asterisk follows results filed as active; i = inactive; ? = inconclusive; . = not tested or not shown. Sampled rows, rich in hits. Any-hit rate of the full collection: about 6.6%. Calls follow the shape of the dose curve; as a rule, active = well fitted curve in the direction sought with a large enough effect; inconclusive = small, poorly fitted or top-dose-only effect, or another doubt; inactive = no such curve, though single readings can be large; an effect the other way counts as inactive or inconclusive. Potency is read from the fitted curve at half-maximal effect.

SMILES	KB-V1 cytotox	TGFb inhibitor	HT1080 IDH1KD tx	KB-3-1 tox	HT1080-NT tox	HepG2 tox-1	TGFb CAGA inh	HepG2 tox-2	TGFb CCL64 inh	COP TGFb inh
CSc1ccc(/C=C/c2ccnc3ccccc23)cc1	i	-4%	.	?	.	7%	.	.	.	.
CN1CC[C@H](CN2c3ccccc3Sc3ccccc32)C1	i	?	.	?	.	-69%	.	.	.	.
CCC[C@H](CN[C@@H](CNC)[C@H](C)O)NCCc1ccc(OC)cc1	i	-2%	0%	i	-18%	-7%	.	.	.	.
O=C1CCCN1CCCNc1nc(NCc2cccs2)nc2ccsc12	i	10µM*	-6%	i	?	-24%	6.5µM*	?	?	68%
c1ccc(-c2csc3ncnc(NCC4COc5ccccc5O4)c23)cc1 (stereo not drawn)	23µM*	3.5µM*	-24%	1.6µM*	-18%	-17%	2.6µM*	?	15µM*	19%
COc1ccccc1Nc1nc(N)nc(CSC(=S)N2CCN(c3ccccc3)CC2)n1	?	-14%	-21%	i	-9%	-17%	.	.	.	.
O=C(C=Cc1ccccc1)c1cc(Br)ccc1O	i	-5%	0%	i	-1%	-3%	.	.	.	.
COc1ccc(-c2cn3cccnc3n2)cc1NC(=O)c1cc(C)cc(C)c1	.	.	.	.	.	-32%	.	.	.	.
CCCCOC(=O)Nc1ccc(S(=O)(=O)Nc2ccc([N+](=O)[O-])cc2)cc1	21µM*	7.9µM*	-2%	i	11%	-9%	?	-6%	-14%	-9%
Cc1nc2ccn(Cc3cccnc3)c(=O)c2cc1C(=O)N1CCN(c2ccc(F)cc2)CC1	i	18%	.	i	.	1%	.	.	.	.
Clc1ccccc1CN1CCC(Cc2ccccc2)CC1	i	-22%	-4%	i	-11%	-41%	.	.	.	.
CCc1ccc(NC(=O)CC2C(=O)N(c3cccc(C)c3)C(=O)N2Cc2cccc(OC)c2)cc1 (stereo not drawn)	.	?	.	.	.	-25%	.	.	.	.
Cc1ccc(S(=O)(=O)N2CCOCC2)cc1C(=O)Nc1nc(-c2ccccn2)cs1	?	?	-27%	i	-12%	-5%	9.2µM*	?	?	9%
CC(C)(C)OC(=O)[C@H](Cc1ccccc1)NC(=O)c1[nH]cnc1C(=O)Nc1cccc(Cl)c1	?	10µM*	?	?	?	-55%	21µM*	18µM*	?	30%
O=C(c1cc(-c2ccccc2)n[nH]1)N1CCc2c([nH]c3ccccc23)C1c1ccccn1 (stereo not drawn)	i	20µM*	?	?	?	-26%	15µM*	?	?	20%
Cc1ccc(C(NC(=O)C2CCCCC2)c2c(O)ccc3ccccc23)cc1 (stereo not drawn)	?	4.5µM*	?	?	-23%	1%	7.3µM*	?	23µM*	35%
CN(C)c1nc(N)nc(CSc2nnnn2-c2ccc(F)cc2)n1	i	-22%	?	i	0%	1%	.	.	.	.
COc1ccc(OC)c(S(=O)(=O)Nc2cc(Cl)cc(Cl)c2)c1	?	7.9µM*	-21%	i	-1%	0%	21µM*	-8%	-27%	-15%
S=C(NCc1ccco1)Nc1ccc(Oc2ccc(Cl)cc2)cc1	i	16µM*	?	i	?	-22%	?	?	?	57%
O=C(c1[nH]c(C(F)(F)F)nc1-c1ccccc1)N1CCN(c2cccc(C(F)(F)F)n2)CC1	?	11µM*	1.8µM*	5.2µM*	1.3µM*	-29%	16µM*	-18%	13µM*	0%
COc1ccc(CNC(=O)CCc2c(C)nc3c(c(C)nn3-c3ccccc3)c2C)cc1	i	-6%	.	i	.	-10%	.	.	.	.
CCCCN(Cc1ccccc1)S(=O)(=O)c1ccc2c(c1)CC(C)N2C(=O)CC (stereo not drawn)	i	?	.	?	.	-28%	.	.	.	.
O=C(CN1C(=O)CCC1=O)c1ccc(-c2ccccc2)cc1	i	-1%	25%	i	?	5%	.	.	.	.
CC(C)(C)c1ccc(/C=C2\SC(=O)N(CCNC(=O)c3cccc(S(=O)(=O)N4CCOCC4)c3)C2=O)cc1	?	13µM*	-24%	?	-3%	-19%	7.3µM*	?	?	18%
Cc1ccc2nc(-c3cccc(NC(=O)c4cccc5c(Cl)cccc45)c3)oc2c1	i	-2%	.	i	.	0%	.	.	.	.
COc1cc2c(c(OC)c1OC)-c1ccc(SC)c(=O)cc1C(NC=O)CC2 (stereo not drawn)	0.29µM*	-91%	?	0.0065µM*	0.046µM*	-34%	?	23µM*	?	44%
Cc1ccc2nc(/N=C(\N)NC(=O)NC3CCCCC3)nc(C)c2c1	?	10µM*	23µM*	?	15µM*	-17%	12µM*	?	16µM*	54%
CCCN(CCC)C(=O)c1c[nH]c2ccc(S(=O)(=O)N(C)c3ccc(Cl)cc3)cc2c1=O	?	-14%	.	i	.	6%	.	.	.	.

High-throughput results: PubChem BioAssay, National Center for Advancing Translational Sciences (NCATS)
